Screening results as filed in PubChem BioAssay.
TROY NFkB inh – inhibitors of TROY-dependent NF-kB signaling | Q293 LMP1-TROYcd NF-kB luciferase reporter, 4 h | inhibition, % at 10 µM | 360,000 compounds, 0.98% hits | AID 1347056;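 active means compounds whose plate-normalised and pattern-corrected inhibition of the luciferase reporter signal at the single screening dose is 50% or more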
HIF-2a inh – blocks HIF-2a reporter activity; 786-0 RCC cells HIF-2a reporter, luciferase luminescence, overnight; inhibition, % at 18.8 µM; 360,000 compounds, 0.72% hits; AID 624352;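 active means inhibition of the luminescence signal of 40% or more relative to plate controls, in a single-dose primary screen at 18.75 µM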
Peg3 promoter – Peg3 promoter activity inhibition; HeLa PEG-Prom luciferase reporter, luminescence, overnight; 360,000 compounds, 1.7% hits; AID 588405; inhibition, % at 20 µM;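 active means inhibition of at least 50% at 20 µM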
TWEAK-Fn14 inh – blocks TWEAK-Fn14 interaction in a reporter cell assay. TWEAK-stimulated Fn14 reporter cells, luciferase luminescence, 8 h. inhibition, % at 10 µM. 360,000 compounds, 2% hits; in the data active means inhibition above about 50%
CF NFkB block – inhibitors of cystic fibrosis induced NF-kB; KKLEB NF-kB-GFP reporter, PAF-induced, GFP fluorescence overnight; inhibition, % at 5 µM; 360,000 compounds, 0.86% hits; AID 588850;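 active means at least 50% inhibition at 5 µM, scaled per plate between neutral and stimulator controls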;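 further: PAF is a Pseudomonas aeruginosa culture filtrate used as stimulus; plate controls were PAF-stimulated DMSO wells for no effect and unstimulated DMSO wells for full effect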
KKLEB cytotox – CF airway cell cytotoxicity counter-screen; KKLEB CF airway cells viability, ATPlite luminescence, overnight; active compounds read low; cells stimulated with P. aeruginosa culture filtrate; activity change (cytotoxicity), % at 5 µM; 360,000 compounds, 0.36% hits; AID 602141;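 active means corrected activity change at or below -50% at 5 µM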
Active calls of the source: *; . = no result shown. Sampled rows, rich in hits. Any-hit rate of the full collection: about 4%.

SMILES	TROY NFkB inh	HIF-2a inh	Peg3 promoter	TWEAK-Fn14 inh	CF NFkB block	KKLEB cytotox
O=C(Nc1cccc(Cl)c1)c1cccc(Oc2ccc([N+](=O)[O-])cc2Cl)c1	43.5	-40.1	33.7	82.1*	22.7	-1.5
COc1ccc(-c2nnc(NC(=O)c3ccc(S(=O)(=O)N4CCCc5ccccc54)cc3)o2)cc1	2.9	19.4	53.5*	-7.6	5.0	-3.4
CCOc1ccc(/C=C/C(=O)Oc2ccc(OC)cc2)cc1	2.8	14.1	7.9	-4.6	-19.3	-12.5
COc1ccccc1OC(C)C(=O)Nc1nc(-c2ccc(S(=O)(=O)N3CCOCC3)cc2)cs1 (stereo not given)	14.8	16.8	25.1	39.7	4.5	10.4
CC[C@@]1(c2ccccc2)C(=O)N(C(=O)OC)N1C(=O)OC	-2.2	8.7	11.7	-8.4	11.6	6.3
Cc1cc(C)c2c(NC(=O)CCl)nn(C)c2n1	5.1	9.9	52.0*	10.3	16.6	-16.8
COc1ccc(-c2nn(-c3ccccc3)cc2C(=O)NC2CC2)cc1	-2.7	-16.2	-22.3	-7.7	-9.2	1.0
O=c1[nH]c(-c2ccccc2F)nc2c1sc(=S)n2Cc1ccccc1	58.1*	7.1	37.4	60.8*	22.3	6.0
CS(=O)(=O)N(CC(=O)NCc1ccccc1)C1CCCCC1	-0.5	5.7	13.4	-32.4	1.4	-2.4
Cc1ccc2oc(-c3ccc(NC(=O)c4cccnc4)cc3)nc2c1	13.3	-286.6	-146.7	56.2*	-2.3	13.0
CN(C)CCCn1c(N)c(C#N)c2nc3ccccc3nc21	18.1	8.4	10.0	55.2*	-22.0	-5.2
CCOC(=O)C1=CC[C@@H](c2ccc([N+](=O)[O-])cc2)N(S(=O)(=O)c2ccc(C)cc2)[C@H]1c1ccccc1	-1.6	14.5	19.7	26.4	-15.2	1.5
CC(C)(C)c1ccc(-c2nc3cc(N)ccc3o2)cc1	63.9*	-93.4	-170.5	68.8*	18.3	-48.6
Cc1cc(C)n(CC(=O)N/N=C/c2cccs2)n1	-15.3	-111.3	-76.5	104.8*	12.9	-11.1
CC(C)(C)n1nnnc1C(c1cccc(C#N)c1)N1CCCc2ccccc21 (stereo not given)	38.1	11.6	20.6	50.2*	5.1	0.9
Cc1nn(-c2ccc(F)cc2)c2sc(C(=O)OCC(=O)N3CCC(C)CC3)cc12	-6.8	13.4	22.0	-14.9	-23.3	-3.0
Cc1cc(-c2n[nH]c(=S)n2/N=C/c2ccccc2[N+](=O)[O-])n[nH]1	-4.8	9.4	50.9*	21.8	0.5	6.2
CCOC(=O)c1ccc(-n2c(CN3CCC(C(N)=O)CC3)nc3ccc([N+](=O)[O-])cc3c2=O)cc1	54.7*	-41.7	-29.5	15.4	4.7	-10.4
CCOC(=O)N1CCN(Cc2nc(N)nc(Nc3ccc(Oc4ccccc4)cc3)n2)CC1	15.1	-59.1	9.8	51.7*	18.5	4.3
CC(=O)Nc1ccc(S(=O)(=O)Nc2nc3ccccc3nc2N2CCc3ccccc3C2)cc1	-12.8	-196.9	-152.4	14.7	-10.9	9.3
CCCCCCCC(=O)NNC(=O)Cc1ccccc1	-10.9	-4.8	2.2	-4.1	-19.0	8.1
CO[C@@]12[C@H](COC(N)=O)C3=C(C(=O)C(C)=C(N)C3=O)N1C[C@@H]1N[C@@H]12	-11.7	-5.5	-8.3	-6.5	17.4	-1.0
COc1ccc(-c2nn(-c3ccccc3)cc2/C=N/NC(=O)c2ccc(Br)o2)cc1	75.9*	-141.0	89.6*	93.6*	-24.8	14.4
COc1ccc(Sc2ccc(-c3nc4cnccn4c3NC3CCCCC3)cc2OC)cc1	30.6	14.9	63.5*	62.0*	3.0	-6.4
COc1ccc(C)cc1NC(=O)NC1CCCc2ccccc21 (stereo not given)	-4.8	11.0	54.5*	-11.3	10.8	2.5
SMILES	TROY NFkB inh	HIF-2a inh	Peg3 promoter	TWEAK-Fn14 inh	CF NFkB block	KKLEB cytotox
CCCCOC(=O)c1[nH]c2c(c1C)C(=O)CC(c1cc(OC)c(OC)c(OC)c1)C2 (stereo not given)	48.8	7.7	20.8	72.7*	3.4	-6.6
CC(=O)NCCNc1nc(NCc2cccs2)nc2ccsc12	4.5	4.2	11.9	-8.7	-7.1	-2.6
COc1cc(/C=C2\SC(=S)N(CCC(=O)Nc3ccccn3)C2=O)cc(OC)c1OC	22.1	9.7	-5.7	14.6	5.3	-4.2
c1ccc(COc2ccc(OCCCN3CCCC3)cc2)cc1	34.7	-48.0	-117.8	50.8*	12.2	-6.8
CC(CCc1ccccc1)NC(=O)c1ccc(Br)cc1 (stereo not given)	3.4	-68.4	-39.8	-1.4	3.8	-1.9
O=C(Nc1nccs1)c1cccc(S(=O)(=O)N2CCCCC2)c1	-11.8	-4.7	0.2	18.3	-21.4	6.9
O=C(Nc1ccc2c(c1)OCO2)c1cc(C2CCCCN2S(=O)(=O)Cc2ccccc2)on1 (stereo not given)	63.6*	-172.1	-267.5	8.8	-11.7	5.2
CC1CCCCC1NC(=O)CCCc1nc2ccccc2c(=O)[nH]1 (stereo not given)	-5.7	11.5	7.3	0.8	5.9	-10.5
CCOC(=O)C1CCCN(C(=O)c2ccncc2)CC1 (stereo not given)	1.8	10.5	5.1	-0.7	-9.0	5.8
COc1ccccc1C(=O)COC(=O)c1cc(=O)[nH]c2ccccc12	-33.5	-89.2	-4.4	-19.0	21.1	-10.6
O=C(Nc1nc2ccccc2[nH]1)C1CC(=O)N(c2ccc3c(c2)OCCO3)C1 (stereo not given)	36.2	30.0	3.8	69.4*	8.9	15.1
Cc1ccc(CNC(=O)COC(=O)CN2C(=O)C3CC=CCC3C2=O)cc1 (stereo not given)	-7.6	3.2	-2.7	6.5	21.6	8.9
O=C(Nc1ccc2c(c1)OCCO2)c1ccccc1F	8.2	-52.4	-60.3	53.3*	-14.5	-5.5
CCCCOc1ccc(C(=O)N/N=C/c2ccc(OCCN3CCCCC3)c(OC)c2)cc1	-25.5	12.4	65.2*	3.8	-9.1	-4.3
O=C(CN1C(=O)c2ccccc2S1(=O)=O)c1ccc(F)c(F)c1	72.3*	-10.4	0.1	90.9*	-14.4	7.7
CCCCNS(=O)(=O)c1ccc2nc(SCC(=O)Nc3sccc3C#N)[nH]c2c1	70.6*	10.2	43.3	-6.1	12.5	-30.0
CC(C)Cc1cc(C(=O)Nc2cccc(O)c2)no1	22.2	-261.5	-59.8	64.9*	-14.4	-8.6
Cc1ccc(C(=O)Nc2ccc(C(=O)N3CCCCC3)cc2)cc1	-17.4	-68.0	-23.6	-0.4	6.1	8.0
Cc1ccc(S(=O)(=O)N2CCC(C(=O)N3CCC[C@H]3C(=O)NC3CCS(=O)(=O)C3)CC2)cc1 (stereo not given in full)	0.8	5.5	0.2	8.8	-15.2	2.9
Cc1c(/N=C(\[O-])Nc2ccc(Br)cc2)sn[n+]1C	42.4	-80.0	-98.1	68.5*	-9.8	7.1
O=C(C[C@H]1C[C@H](C(=O)N2CCCCC2)[C@@]2(CCc3ccccc3)c3[nH]c4ccc(Cl)cc4c3CCN2C1=O)NCc1cccc(C(F)(F)F)c1	16.1	2.9	4.7	52.5*	43.3	-29.2
COc1ccccc1C(=O)Nc1nnc(SCC(=O)NCc2ccco2)s1	3.2	-90.2	-190.4	35.9	-39.7	22.3
Cc1[nH]c2ccccc2c1C1=NNC(=Nc2ccc(F)cc2)SC1	24.8	-31.5	15.3	55.4*	-10.8	16.1
Cc1cccc(-n2c(SCC(N)=O)nc3c(c2=O)C2(CCCC2)Cc2ccccc2-3)c1	50.5*	24.6	-7.7	33.4	-17.1	4.0
CN(CCCS(=O)(=O)[O-])c1ccc(/C=C/c2ccc3ccccc3[n+]2C)cc1	1.9	5.7	1.2	-9.0	-5.2	-3.6
N#CCC(=O)N/N=C/c1cc([N+](=O)[O-])ccc1N1CCCC1	-39.1	6.0	-56.5	-41.2	-105.9	-1.5
